aSyn rescue: qHTS of alpha-syn Inhibitors; Yeast expressing alpha-synuclein, growth rescue, BacTiter-Glo, 24 h; Potency, µM (titrated, usually from 46.1 µM), without a hit: at the highest dose growth rescue (activation), hits mostly activators; 370,000 compounds, 0.14% hits; AID 652106, 2013; further: % of control where 0% means no effect; nearly all actives have a fitted effect of over 65% in size
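Readout is rescue of growth in alpha-synuclein-expressing yeast, so inhibitors of toxicity appear as activators. Growth after 24 hr at 30 deg C in galactose medium is quantified by luminescence.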
Abeta yeast res: qHTS for compounds that reverse cellular toxicity of Amyloid beta (A-beta) peptide in yeast: Primary Screen | AID 1347071, 2019 | yeast expressing A-beta42, growth rescue, OD600, 48 h; response scale: 0% DMSO, 100% iron-clioquinol control | Potency, µM (series often up to 46.1 µM), usual class: activators | 410,000 compounds, 0.063% hits; further: nearly all actives have a fitted effect of over 55% in size
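Yeast A-beta toxicity model in growth medium with pinned compounds, 48 h at 30 C; growth read as absorbance at 600 nm. Normalized to FeCl3/clioquinol equimolar mix (positive) and DMSO (negative).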
TDP43 rescue: qHTS of TDP-43 Inhibitors; TDP-43 expressing yeast growth rescue, BacTiter-Glo, 24 h; Potency, µM (series often up to 46.1 µM), for inactives: top-dose growth rescue (activation), hits mostly activators; AID 652104, 2013; 410,000 compounds, 1.8% hits; further: % of control where 0% means no effect; nearly all actives have a fitted effect of over 50% in size
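Galactose-induced TDP-43 yeast, OD600=0.02, compound pinned; 24 hr, 30 deg C; BacTiter-Glo luminescence for growth. Inhibitors of TDP-43 toxicity read as activators.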
FUS suppressor: qHTS for Suppressors of FUS Proteinopathy: Primary screen using FUS-linked yeast assay; S. cerevisiae FUS-expressing, growth rescue, OD600, 24 h; Potency, µM (titrated, usually from 76.6 µM), usual class: activators; 390,000 compounds, 0.24% hits;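 further: plate controls were DMSO vehicle for no effect and reference control for full effect; nearly all actives have a fitted effect of over 55% in size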
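Galactose (2%) drives FUS expression in yeast precultured in raffinose; seeding density OD 0.005. Test compounds incubated 24hr at 30C and 99% humidity before absorbance at 600 nm was measured.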
PTAP TSG101 blk: qHTS Assay for Iinhibitors of HIV-1 Budding by Blocking the Interaction of PTAP/TSG101; Tumor susceptibility gene 101 protein (Homo sapiens), Q99816; Fluorescence polarization, FITC-PTAP peptide / Tsg101 binding; Potency, µM (highest dose often 115 µM), inactives show at the top dose activity change, negative = inhibition, most hits filed as inhibitors; 340,000 tested, under 10 active; AID 493005, 2010; active means well fitted inhibition curve with a large enough effect in the main read-out, with a control signal flat, not every such curve was filed as active; inconclusive means small, poorly fitted or top-dose-only effect, or effect the other way, or a change in a side signal; inactive means no such curve, though single readings can be large or run the other way; further: % of control where 0% means no effect
Target sequence (Q99816 whole entry, looked up): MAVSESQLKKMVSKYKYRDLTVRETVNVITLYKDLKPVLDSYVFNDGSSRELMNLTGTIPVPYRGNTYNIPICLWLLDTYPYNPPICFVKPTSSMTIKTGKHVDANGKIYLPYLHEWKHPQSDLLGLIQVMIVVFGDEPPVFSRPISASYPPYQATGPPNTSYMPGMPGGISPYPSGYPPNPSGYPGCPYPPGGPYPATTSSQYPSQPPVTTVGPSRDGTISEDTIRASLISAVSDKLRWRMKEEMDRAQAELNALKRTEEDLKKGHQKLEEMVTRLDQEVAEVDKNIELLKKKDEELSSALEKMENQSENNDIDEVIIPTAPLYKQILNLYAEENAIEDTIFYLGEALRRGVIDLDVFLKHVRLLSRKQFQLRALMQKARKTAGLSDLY
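Steps: Tsg101 binding domain dispensed (10 uM final), compounds pinned in DMSO, FITC-labeled PTAP-motif peptide added (50 nM final); after 20 min binding at room temperature, polarization measured.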
* hit, by the source's call; i = inactive; ? = inconclusive; nt = not tested or not shown; [ ] = remark or other dose. This is a sample that favours compounds with a hit; in the whole collection about 2.1% have one here. Unless noted, the call rests on the fitted dose curve; in most records, active means well fitted curve in the direction sought with a large enough effect; inconclusive means small, poorly fitted or top-dose-only effect, or another doubt; inactive means no such curve, though single readings can be large; an effect the other way counts as inactive or inconclusive. Potency means the concentration at half of the fitted maximal effect.

SMILES	aSyn rescue	Abeta yeast res	TDP43 rescue	FUS suppressor	PTAP TSG101 blk
CC(CCO)Nc1nc2c(c(=O)n(C)c(=O)n2C)n1Cc1ccc(Br)cc1 (centres undefined)	nt	i	5.7%	i	nt
CC(C)(C)OC(=O)NCc1ccc(NC(=O)c2nc[nH]c2C(=O)NCCN(CCNC(=O)c2[nH]cnc2C(=O)Nc2ccc(CNC(=O)OC(C)(C)C)cc2)CCNC(=O)c2[nH]cnc2C(=O)Nc2ccc(CNC(=O)OC(C)(C)C)cc2)cc1	-1.2%	i	19.0%	8.91µM*	-2.2%
O=C1C=C(c2ccc(C(=O)O)c(Cl)c2)C[C@@H](c2ccc3c(c2)OCO3)C1	4.8%	i	3.6%	i	-7.5%
O=c1ccn([C@@H]2O[C@H](CNCc3ccccc3OCc3ccc(Cl)cc3Cl)[C@@H](O)[C@H]2O)c(=O)[nH]1	-0.9%	i	11.9%	i	nt
O=C(Nc1ccc2c(c1)OCCO2)c1cnn(-c2ccccc2)n1	-0.5%[1.84 µM]	i	17.8µM*	i	-6.6%
Cc1noc(NS(=O)(=O)c2ccc(N/C=C\C(=O)c3ccncc3)cc2)c1C	1.9%	i	9.4%	i	-2.1%
CCOc1cccc(=O)c2c(C)n(C)c(C)c12	0.0%	i	-30.4%	?	-2.5%
COc1c(C)cc(C(O)c2ncc(-c3ccccc3F)[nH]2)cc1C (centres undefined)	0.3%	i	-5.9%	i	nt
CSc1ccccc1NC(=O)c1cc(C)on1	-3.4%	i	1.4%	i	nt
COC(=O)CSc1nc2sc3c(c2c(=O)n1-c1ccccc1C)CC(C)(C)OC3	-8.8%	i	6.8%	i	nt
COc1ccc(C2=Nc3ccc(OC(F)(F)F)cc3NC(c3cccnc3)=N2)cc1	nt	i	?	i	nt
COC(=O)c1c(NC(=O)C2(C)Cc3ccccc3C(=O)O2)sc2c1CCCC2 (centres undefined)	15.6%	i	-25.8%	3.98µM*	-3.5%
C=CCC[C@@H](Cc1ccc(F)cc1)C(=O)OC[C@@H](Cc1ccccc1)NC(=O)[C@@H](CC=C)CC(=O)N[C@@H](CO)Cc1ccccc1	-7.2%	i	-15.3%	i	-0.7%
Cc1cccnc1Nc1nc(-c2ccccc2)cs1	-41.6%	i	15.8µM*	i	-8.1%
COc1ccc(Br)cc1S(=O)(=O)NCCc1cccs1	?	i	20µM*	i	-8.9%
CN(C(=O)c1ccc2c(c1)N(Cc1cccc(Cl)c1)C(=O)c1ccccc1S2(=O)=O)C1CCCCC1	nt	i	-5.8%	i	nt
Cc1nc(-c2ccc(F)cc2)sc1CCNC(=O)c1ccccc1	nt	i	17.8µM*	i	nt
O=S(=O)(c1ccc(Br)cc1)c1nc(-c2cccs2)oc1SCc1ccc(F)cc1	nt	i	2.2%	i	nt
Brc1ccc(Nc2c3c(nc4nncn24)CCC3)cc1	nt	i	12.6µM*	i	nt
N/C(=N\OC(=O)CSc1ccccc1)c1cccc([N+](=O)[O-])c1	-0.8%	i	20µM*	i	-15.3%
CCOc1ccc(N2C(=O)CC(N(C)Cc3ccccc3)C2=O)cc1 (centres undefined)	7.2%	i	17.8µM*	i	-0.8%
Cc1ccccc1Nc1c2c(nc3nncn13)CCC2	nt	i	0.0%	i	nt
CN(C)c1nc(SCCOC(=O)Nc2ccccc2)nc(N(C)C)n1	1.3%	i	3.16µM*	nt	-4.3%
O=S(=O)(Nc1ccc2nc(-c3ccc(F)cc3)oc2c1)c1ccccc1	nt	?	35.5µM*	i	nt
CCOC(=O)N1CCN(C(=O)c2cnn(-c3cccc(F)c3)c2-n2cccc2)CC1	nt	i	15.9%	i	nt
SMILES	aSyn rescue	Abeta yeast res	TDP43 rescue	FUS suppressor	PTAP TSG101 blk
Cc1ccc(NC(=O)CCSc2nnnn2-c2ccc3c(c2)OCO3)cc1C	14.0%	i	17.8µM*	i	-2.6%
O=S(=O)(Nc1cccc2ccccc12)c1ccc2ccccc2c1	20µM*	nt	nt	nt	nt
CCOC(=O)[C@@]12CCCC=C1N(CCc1ccc(Cl)cc1)C(=O)[C@H]2CC(=O)N1CCOCC1	nt	nt	nt	i	nt
CC1=C(C(=O)Nc2cccnc2)C(c2cccc(O)c2)n2nc(SCc3ccccc3)nc2N1 (centres undefined)	nt	i	21.5%[9.22 µM]	i	nt
COc1ccc(-c2cc(C(=O)OC3CCOC3=O)c3ccccc3n2)cc1 (centres undefined)	-5.5%	i	15.8µM*	i	-0.1%
COc1cc(CNCc2c(C(=O)O)c(C)n(Cc3cccc(Cl)c3)c2C)cc(OC)c1OC	nt	i	-24.7%	i	nt
CC(=O)Nc1ccc(S(=O)(=O)N(Cc2ccccc2)Cc2ccccc2)cc1	nt	i	20µM*	?	nt
CSc1ccc(Cn2c(C)c(C(=O)NCc3ccc4c(c3)OCO4)sc2=O)cc1	-7.1%	?	20µM*	i	nt
O=C(O)CC1(CC(=O)Nc2ccc(Br)cc2)CCCCC1	-40.8%	i	11.2µM*	i	-2.5%
CCOc1ccccc1CNC(=O)c1cc2n(n1)CCCN(Cc1ccc(C)cc1)C2=O	nt	?	35.5µM*	?	nt
O=C(N/N=C/c1cc(Br)ccc1O)c1ccccc1Cl	10µM*	i	14.1µM*	i	-3.0%
COc1ccc(S(=O)(=O)NCCc2sc3nc(-c4ccc(C)cc4)nn3c2C)cc1F	nt	i	22.2%	i	nt
O=C1C(Br)=Cc2cccc3cccc1c23	0.4%	i	14.1µM*	i	-26.4%
Cc1ccc(Cl)cc1-n1c(=O)c2sc3ccccc3c2n(CC(=O)NC2CCCCC2)c1=O	nt	i	12.3%	i	nt
Cc1coc2cc3oc(=O)c(CC(=O)N4CCCCC4)c(C)c3cc12	nt	i	9.5%	i	nt
CNc1cncc(-c2cccc(NS(C)(=O)=O)c2)n1	-5.1%	i	4.2%	i	nt
C/C(=N/NC(=O)c1ccc(C(C)(C)C)cc1)c1ccccn1	?	i	14.1µM*	i	1.4%
O=C(COc1ccc(Cl)cc1)Nc1ccc2[nH]ncc2c1	-3.8%	i	2.82µM*	i	-0.4%
CCCCCc1ccc(C2=NNC(=O)CC2)cc1	14.3%	i	12.6µM*	i	-4.6%
COc1ccc2c(c1OC)C(=O)NC(C)=C(C(=O)OC(C)(C)C)C2O (centres undefined)	15.8µM*	i	15.6%	i	-1.2%
COc1ccc(Cc2nc3ccc(C(=O)NCc4cc(Br)ccc4OC)cc3o2)cc1	nt	i	0.1%	i	nt
CC(Oc1ccccc1)C(=O)Nc1ccc(OCc2cc(=O)n3ccsc3n2)cc1 (centres undefined)	nt	i	15.8µM*	i	nt
Cc1cc(-c2ccc(C)c(S(=O)(=O)NCc3cccc(Br)c3)c2)on1	1.7%	i	35.5µM*	?	-9.7%
CCC(C)(C)NC(=S)Nc1ccccc1C	-12.5%	12.6µM*	0.0%	i	-1.3%
O=C(COC(=O)Cc1c(Cl)cccc1Cl)NC1CCCC1	11.7%	i	20µM*	i	-2.3%

High-throughput results: PubChem, National Center for Advancing Translational Sciences (NCATS)
